Source: PubChem BioAssay (Tox21)
Records with an inconclusive call do not appear. Active and inactive are the calls of the source. Unless noted, calls come from the whole dose curve; as a rule, active = well fitted curve in the direction sought with a large enough effect in the repeat runs; inconclusive = weak or mixed curves; inactive = no such curve, though single readings can be large; an effect the other way counts as inactive or inconclusive.

Assays:
[1] = qHTS assay to identify small molecule agonists of H2AX (AID 1224845; active = well fitted activation curve with a large enough effect in the signal ratio in the repeat runs, not every such curve was filed as active; the % refers to the signal ratio; note: potency is the fitted concentration of half-maximal effect)
Summary of the method: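 Wild-type CHO-K1 cells, plated overnight, exposed 3hr at 37C to 15 concentrations (0.76% DMSO final). Lysed, then HTRF anti-pH2AX (S139) cryptate and anti-H2AX-d2 antibodies, 24 hr room temperature; 665/620 nm emission read.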

[2] = qHTS assay to identify small molecule agonists of the hypoxia (HIF-1) signaling pathway (AID 1224846; active = well fitted activation curve with a large enough effect in the signal ratio in the repeat runs, not every such curve was filed as active; the % refers to the signal ratio)
Summary of the method: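 HRE-bla ME-180 beta-lactamase reporter cells in medium with 0.5% dialyzed FBS, pre-incubated 5 h then exposed to compounds 17 h at 37C, 5% CO2; reporter induction read with CCF4-AM FRET substrate.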

[3] = qHTS RealTime-Glo MT Cell Viability Assay in HepG2 cells - 24 hour (AID 1224867); note: nearly all actives have a fitted effect of over 50% in size; note: potency is the fitted concentration of half-maximal effect
Summary of the method: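 Cells + NanoLuc/prosubstrate dispensed (600 cells/well) → 5 h at 37 C/5% CO2 → compounds in DMSO transferred → 40 h incubation at 37 C, luminescence read at 0, 8, 16, 24, 32, 40 h.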

[4] = qHTS RealTime-Glo MT Cell Viability Assay in HEK293 cells - 32 hour (AID 1224868); note: nearly all actives have a fitted effect of over 50% in size; note: potency is the fitted concentration of half-maximal effect; for activity change, negative = cytotoxic: top concentration of the series differs between compounds
Summary of the method: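 Tox21 10K qHTS, HEK293, 600 cells/well, RealTime-Glo reagent co-dispensed with cells; 5 h preincubation, compound by pintool, 37 C, luminescence at 0–40 h.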

[5] = A CellTox Green Cytotoxicity Assay to monitor cytotoxicity in HEK293 cells - 0 hour (AID 1224869); note: nearly all actives have a fitted effect of over 50% in size
Summary of the method: (§1)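 HEK293 cells, 600/well, were preincubated 5 hours and then exposed to compounds at 37 C for up to 40 hours. A cell-impermeant cyanine dye staining dead-cell DNA was read by fluorescence at 0, 8, 16, 24, 32 and 40 h time points.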

[6] = qHTS RealTime-Glo MT Cell Viability Assay in HepG2 cells - 40 hour (AID 1224870); note: nearly all actives have a fitted effect of over 50% in size; note: potency is the fitted concentration of half-maximal effect
Summary of the method: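 HepG2 cells (600/well) mixed with RealTime-Glo MT reagent, settled 5 h at 37 C/5% CO2 before compound addition. Nonlytic NanoLuc luminescence from viable-cell prosubstrate reduction read repeatedly during 40 h treatment at 37 C.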

[7] = qHTS assay to identify small molecule agonists of the estrogen related receptor (ERR) signaling pathway from Tox21 library (AID 1224849; calls by dose curve; note: nearly all actives have a fitted effect of over 15% in size); details: ERR reporter cell line, ONE-Glo luciferase, 18 h; at 92.4 µM (top of the series) unless noted
Summary of the method: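 ERR reporter cells (NTP line) pre-incubated 6 hours at 37 C, then exposed to compounds for 18 hours at 37 C. ONE-Glo luciferase luminescence was read after 30 minutes at room temperature.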

[8] = A CellTox Green Cytotoxicity Assay to monitor cytotoxicity in HEK293 cells - 40 hour (AID 1224871); note: nearly all actives have a fitted effect of over 45% in size; note: potency is the fitted concentration of half-maximal effect
Summary of the method: as §1

[9] = qHTS assay to identify small molecule agonists of H2AX - cell viability counter screen (AID 1224847; calls by dose curve; note: top concentration of the series differs between compounds; nearly all actives have a fitted effect of over 30% in size)
Summary of the method: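 CHO-K1 cells plated overnight at 37C, then exposed 3 h at 37C to compounds at 15 concentrations (0.76% DMSO final). Viability by CellTiter-Glo luminescence after 30 min at room temperature.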

[10] = qHTS assay to identify small molecule antagonists of the estrogen related receptor (ERR) signaling pathway from Tox21 library (AID 1224848); note: nearly all actives have a fitted effect of over 50% in size; note: potency is the fitted concentration of half-maximal effect
Summary of the method: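 Luminescent reporter read-out (ONE-Glo) from NTP's ERR cell line after 18 h treatment at 37 C with DMSO-dissolved Tox21 compounds; cells pre-plated 6 h beforehand at 2,000 per well.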
% is set by controls: 0 for no effect and ±100 for the full control effect.

COCCCCCCCCOCCC[Si](C)(O[Si](C)(C)C)O[Si](C)(C)C
active: Potency [4] 3.89 µM
inactive: Potency [1] | outcome [2] | Potency [3] | Potency [5] | Potency [6]

CC(C)c1ccc2c(C(C)C)cc(C(C)C)c(S(=O)(=O)O)c2c1
inactive: Potency [1] | outcome [2] | Potency [3] | Potency [4] | Potency [5] | Potency [6]

Nc1nc(CC(=O)O)cs1
inactive: Potency [1] | outcome [2] | activity change, positive = activation [7] -48.9% | Potency [3] | Potency [5] | Potency [8]

CC(C)CCCCCCOC(=O)c1ccc(C(=O)OCCCCCCC(C)C)c(C(=O)OCCCCCCC(C)C)c1
inactive: Potency [1] | outcome [2] | Potency [9] | Potency [3] | Potency [4] | Potency [5] | Potency [8]

CCCCCCOC(=O)CCC
inactive: Potency [1] | outcome [2] | Potency [9] | Potency [3] | Potency [4] | Potency [5] | Potency [6] | Potency [8]

CC[C@H](C)[C@@H](C(=O)O)n1sc2ccccc2c1=O
inactive: Potency [1] | outcome [2] | Potency [9] | Potency [4] | Potency [5] | Potency [8]

CCOC(=S)SSC(=S)OCC
inactive: Potency [1] | outcome [2] | Potency [9] | Potency [3] | Potency [4] | Potency [5] | Potency [8]

Cc1cccc(C(C)(C)C)c1O
inactive: Potency [1] | outcome [2] | Potency [3] | Potency [4] | Potency [5] | Potency [6]

CCN(CC)C(C)CN1c2ccccc2Sc2ccccc21 (centres undefined)
inactive: Potency [1] | outcome [2] | Potency [9] | Potency [3] | Potency [4] | Potency [5] | Potency [6] | Potency [8]

Cc1c(Cn2ccnc2)c2ccccc2n1CCC(=O)O
inactive: Potency [1] | outcome [2] | Potency [9] | Potency [3] | Potency [4] | Potency [5] | Potency [8]

CN(C)C/C=C(/c1ccc(Br)cc1)c1cccnc1
inactive: Potency [1] | Potency [9] | Potency [3] | Potency [4] | Potency [5] | Potency [6] | Potency [8]

CC(C(=O)O)c1ccc(-c2ccccc2)c(F)c1 (centres undefined)
inactive: Potency [1] | Potency [3] | Potency [4] | Potency [5] | Potency [8]

NC(N)=N/N=C/c1c(Cl)cccc1Cl
inactive: Potency [1] | Potency [9] | activity change, positive = activation [7] -17.6% [at 42.5 µM] | Potency [3] | Potency [4] | Potency [5] | Potency [6] | Potency [8]

Nc1ccc(C(=O)N2CC3CC(CN(Cc4ccccc4)C3)C2)cc1
inactive: Potency [1] | Potency [9] | activity change, positive = activation [7] -11% [at 42.5 µM] | Potency [3] | Potency [4] | Potency [5] | Potency [6] | Potency [8]

O=S1(=O)c2cccc3cccc(c23)N1CCCN1CCN(c2ccc(F)cc2)CC1
inactive: Potency [1] | Potency [9] | activity change, positive = activation [7] -30.2% [at 42.5 µM] | Potency [3] | Potency [4] | Potency [5] | Potency [6] | Potency [8]

NC(N)=NN=C(/C=C/c1ccc([N+](=O)[O-])o1)/C=C/c1ccc([N+](=O)[O-])o1
inactive: Potency [1] | activity change, positive = activation [7] -66.8% [at 42.5 µM] | Potency [5]
active: Potency [3] 1.69 µM | Potency [6] 1.51 µM | Potency [8] 8.49 µM

NC[C@H]1O[C@H](O[C@H]2[C@H](O)[C@@H](O[C@H]3O[C@H](CO)[C@@H](O)[C@H](N)[C@H]3O)[C@H](N)C[C@@H]2N)[C@H](O)[C@@H](O)[C@@H]1O
inactive: activation (H2AX phosphorylation) [1] -0.622% [at 14 µM] | activity change, negative = cytotoxicity [9] 4.56% [at 14 µM] | activity, negative = inhibition [10] 17.9% [at 8.39 µM] | activity change, positive = activation [7] 8.77% [at 8.39 µM] | activity change, negative = cytotoxicity [3] -0.929% [at 6.97 µM] | activity change, negative = cytotoxic [4] 12.4% [at 6.97 µM] | cytotoxicity [5] 6.99% [at 6.97 µM] | activity change, negative = cytotoxic [6] -6.23% [at 6.97 µM] | cytotoxicity increase [8] 9.35% [at 6.97 µM]

CCCCCOC(=O)COc1cc(N2C(=O)C3=C(CCCC3)C2=O)c(F)cc1Cl
inactive: Potency [1] | outcome [2] | Potency [3] | Potency [4] | Potency [5] | Potency [6] | Potency [8]

COCCOCCOCCOCCOC
inactive: Potency [1] | Potency [9] | Potency [3] | Potency [4] | Potency [5] | Potency [6] | Potency [8]

COc1ccc([C@@H]2Sc3ccccc3N(CCN(C)C)C(=O)[C@@H]2OC(C)=O)cc1
active: Potency [10] 16.8 µM
inactive: Potency [1] | Potency [9] | activity change, positive = activation [7] -33.7% [at 42.5 µM] | Potency [3] | Potency [5] | Potency [6] | Potency [8]

Oc1ccc(O)c2c(O)cccc12
inactive: Potency [1] | Potency [9] | activity change, positive = activation [7] 1.72% | Potency [3] | Potency [4] | Potency [5] | Potency [8]

C=CC(=O)OCC(C)OCC(C)OCC(C)OC(=O)C=C (centres undefined)
active: Potency [1] 101 µM | Potency [4] 43.6 µM | Potency [8] 54.9 µM
inactive: Potency [5]

c1ccc(-c2nc[nH]c2-c2ccccc2)cc1
inactive: Potency [1] | Potency [9] | Potency [3] | Potency [4] | Potency [5] | Potency [6] | Potency [8]

OCC1CC2CC1C1CCC(CO)C21 (centres undefined)
inactive: Potency [1] | Potency [9] | activity change, positive = activation [7] -2.51% | Potency [3] | Potency [4] | Potency [5] | Potency [6] | Potency [8]

CN(C)CC[C@@H](c1ccc(Br)cc1)c1ccccn1
inactive: Potency [1] | Potency [9] | Potency [3] | Potency [4] | Potency [5] | Potency [6] | Potency [8]

O=C(O)Cn1c(C(=O)Nc2nc(-c3ccccc3Cl)cs2)cc2ccccc21
inactive: Potency [1] | Potency [9] | Potency [3] | Potency [4] | Potency [5] | Potency [8]
